± gives the standard deviation. Whole data set: some 6,600 sequences, median “pre-steady-state target cleavage rate” near 0.07, cut for the highest 2% near 0.72. Shown is part of a subset that was picked to be rich in the highest values.

For the assay, the system named is MIWI (PIWIL1) piRISC loaded with Kctd7 piRNA (30 nt). Description: pre-steady-state target cleavage rate (min^-1); MIWI and MILI are mouse PIWI proteins and EfPiwi is from a freshwater sponge; tags in brackets are library labels; higher = faster piRNA-guided slicing of the target. The settings on record: guide: Kctd7 piRNA 5'p-UGUUAAUCUCUCAGAGAAGGUGACAGUGAU; auxiliary factor: 500 nM mouse GTSF1. As for the experimental part:
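Cleave-'n-Seq: a library of target RNAs (target site embedded in constant flanks, ACAGCATTCCGCGTTAGTGATATCCG... 5' flank; DNA-blocked outside the site) at 0.1 nM was incubated with 1 nM active mouse MILI or MIWI piRISC (synthetic 5'-monophosphorylated piRNA guide) with or without 500 nM mouse GTSF1 at 33 °C for 1 min to 16 h. Uncleaved targets were sequenced and normalised to non-target controls, and the pooled three trials were fitted to a burst-and-steady-state model to give the pre-steady-state cleavage rate (min^-1; k3 is constrained to at most 1e-4). Sequence is the target site only; target names encode pairing extent (gX:gY) and contiguous / 1-mismatch / 2-mismatch / bulge geometry. Fits with R² ≤ 0 are excluded.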
Take AUCACUCAGACCUUCUCUGAGAGAUUAACA: the “pre-steady-state target cleavage rate” value turned out to be 0.433 ± 0.024.

UAGUGACACACCUUCACUGAGACAUUAACA: the “pre-steady-state target cleavage rate” value worked out at 0.17 ± 0.029.

Turning to UUCACUGUCACCUUCUCUGACGAGAUUAACA, the “pre-steady-state target cleavage rate” value is 0.0334 ± 0.0098.

Turning to UUCACUGUCACCGUUCUCUGAGAGAUUAACA, the “pre-steady-state target cleavage rate” value came out at 0.729 ± 0.032.

UAGACUGUCACGCUUCUCUGAGAGAUUAACA: the “pre-steady-state target cleavage rate” value was found to be 0.563 ± 0.029.

Take UUGACUGUCACCUACUCUGAGAGAUUAACA: the “pre-steady-state target cleavage rate” value was 0.689 ± 0.041.

Consider UAGUGACUCACCUUCUCUGAUAGAUUAACA, for which the “pre-steady-state target cleavage rate” value came out at 0.778 ± 0.035.

In the case of AUCACUGUCACCUAGACUGAGAGAUUAAGA, the “pre-steady-state target cleavage rate” value worked out at 0.0119 ± 0.0058.

Consider AUCCUGUCACCUUCUCUGAGAGAUUAACA, for which the “pre-steady-state target cleavage rate” value stood at 0.744 ± 0.052.

As to UAGUGACACACCUUCACUGAGAGAAUAACA, the “pre-steady-state target cleavage rate” value stood at 0.0335 ± 0.0091.

Turning to UUCACUGUCACCUUGUCUGAGAGUUUAACA, the “pre-steady-state target cleavage rate” value stood at 0.422 ± 0.077.

For UAGUGAGACACCUACUCUGAGAGAUUAACA, the “pre-steady-state target cleavage rate” value stood at 0.399 ± 0.03.

Consider UAGUGAGUCACCUUCACUCAGAGAUUAACA, for which the “pre-steady-state target cleavage rate” value came to 0.0317 ± 0.0057.

With UAGUCUGUCACCUUCUCAGAGAGAUUUUGA, the “pre-steady-state target cleavage rate” value is 0.0587 ± 0.02.

With UACACUGUCAACUUCUCUGAGAGAUUAACA, the “pre-steady-state target cleavage rate” value amounted to 0.796 ± 0.035.

With “UAGUCUGUCACCUUCUCUGAGAGAUUAACA [g2:g26:cont:t1A]”, the “pre-steady-state target cleavage rate” value was 0.631 ± 0.026.

With UUCACUGCUCACCUUCUCUGAGAGAUUAACA, the “pre-steady-state target cleavage rate” value turned out to be 0.669 ± 0.044.

On to AUCACGUGUCACCUUCUCUGAGAGAUUAACA, for which the “pre-steady-state target cleavage rate” value was determined as 0.63 ± 0.03.

For the sequence UUGACUGUCACCUUCUCUGAGAGAUUAAGA, the “pre-steady-state target cleavage rate” value was found to be 0.257 ± 0.034.

As to AUCACUGUCACCUUCUCUGAGAGUAAAACA, the “pre-steady-state target cleavage rate” value stood at 0.125 ± 0.024.

For the sequence UAGUGACUCACCCUCUCUGAGAGAUUAACA, the “pre-steady-state target cleavage rate” value stood at 0.415 ± 0.045.

With UACACUGUCGCCUUCUCUGAGAGAUUAACA, the “pre-steady-state target cleavage rate” value came to 0.708 ± 0.042.

As to UAGAAUGUCACCUUCUCUGAGAGAUUAACA, the “pre-steady-state target cleavage rate” value amounted to 0.652 ± 0.038.

For UAGUCUGUCACCAUCUCUGAGAGAUUAACA, the “pre-steady-state target cleavage rate” value amounted to 0.667 ± 0.038.

Consider UAGUGACUCACCUUCUCUGACACAUUAACA, for which the “pre-steady-state target cleavage rate” value is 0.00928 ± 0.0035.

For “UAGACUGUCACCUUCUCUGAGAGAUUAACA [g2:g27:cont:t1A]”, the “pre-steady-state target cleavage rate” value came to 0.805 ± 0.05.

In the case of UACACAGUCACCAUCUCUGAGAGAUUAACA, the “pre-steady-state target cleavage rate” value was 0.833 ± 0.045.

With UAGACUUUCACCUUCUCUGAGAGAUUAACA, the “pre-steady-state target cleavage rate” value came out at 0.612 ± 0.033.

In the case of UACACUUGUCACCUUCUCUGAGAGAUUAACA, the “pre-steady-state target cleavage rate” value was 0.631 ± 0.088.

In the case of UAGUCUGUCACCUUCUCUGAGAGUUUAACA, the “pre-steady-state target cleavage rate” value turned out to be 0.365 ± 0.053.

UAGUCUGUCACCUUCUCUGAGACAUUAUCA: the “pre-steady-state target cleavage rate” value came to 0.0172 ± 0.0056.

In the case of UAGUGACUCACCUUCUCUGAGUGAUUAACA, the “pre-steady-state target cleavage rate” value stood at 0.0244 ± 0.0052.

Turning to UAGUGACAGACCUUACUCUGAGAGAUUAACA, the “pre-steady-state target cleavage rate” value stood at 0.0198 ± 0.0041.

Consider “AUCACUGUCACCUUCUCUGAGAGAUUAACG [g2:g30:cont:t1G]”, for which the “pre-steady-state target cleavage rate” value was 0.713 ± 0.037.

Turning to UUCACUGUCACCUUCUCUGAGAGAAAAUGA, the “pre-steady-state target cleavage rate” value was found to be 0.0429 ± 0.015.

For UUCACUGGCACCUUCUCUGAGAGAUUAACA, the “pre-steady-state target cleavage rate” value stood at 0.728 ± 0.15.

With “UACACUGUCACCUUCUCUGAGAGAUAUUGA [g6:g28:cont:t1A]”, the “pre-steady-state target cleavage rate” value was determined as 0.0488 ± 0.017.

Consider UACACAGUCACGUUCUCUGAGAGAUUAACA, for which the “pre-steady-state target cleavage rate” value was determined as 0.679 ± 0.035.

As to “UAGACUGUCACCUUCUCUGAGAGAUUAACG [g2:g27:cont:t1G]”, the “pre-steady-state target cleavage rate” value came to 0.674 ± 0.034.

UAGACUGUCACGUUCUCUGAGUGAUUAACA: the “pre-steady-state target cleavage rate” value was determined as 0.00628 ± 0.0015.

As to UAGUGACACACCAUUCUCUGAGAGAUUAACA, the “pre-steady-state target cleavage rate” value is 0.245 ± 0.022.

Regarding UUCACUGUCAGCUUCUCUGAGAGAUUAUCA, the “pre-steady-state target cleavage rate” value came to 0.24 ± 0.027.

Consider UAGUCUGUCACCUUCACUGAGAGAUUUUGA, for which the “pre-steady-state target cleavage rate” value was determined as 0.176 ± 0.046.

Consider UACACUGUCACCUUCACUGAGACAUUAACA, for which the “pre-steady-state target cleavage rate” value worked out at 0.19 ± 0.025.

As to UAGACUGUCACCUUGUCUGAGAGAUUAUCA, the “pre-steady-state target cleavage rate” value worked out at 0.643 ± 0.1.

Consider UACACUGUCACCUUGACUGAGAGAUUUUGA, for which the “pre-steady-state target cleavage rate” value was 0.117 ± 0.039.

For UAGUCUGUCACUUUCUCUGAGAGAUUAACA, the “pre-steady-state target cleavage rate” value stood at 0.642 ± 0.023.

As for UUCACUGUCACCAUCUCUGAGAGAUUAACA, the “pre-steady-state target cleavage rate” value was 0.738 ± 0.029.

On to UAGACUAGUCACCUUCUCUGAGAGAUUAACA, for which the “pre-steady-state target cleavage rate” value stood at 0.756 ± 0.049.

For the sequence UAGUCGUCACCUUCUCUGAGAGAUUAACA, the “pre-steady-state target cleavage rate” value stood at 0.7 ± 0.049.

For the sequence UACACUGUUCACCUUCUCUGAGAGAUUAACA, the “pre-steady-state target cleavage rate” value is 0.614 ± 0.025.

With UAGUCUGUCACCUUCUGUGAGAGAUAAACA, the “pre-steady-state target cleavage rate” value amounted to 0.0539 ± 0.0081.

Consider UUCACUGGUCACCUUCUCUGAGAGAUUAACA, for which the “pre-steady-state target cleavage rate” value is 0.652 ± 0.034.

UUGUGUGUCACCUUCUCUGAGAGAUUAACA: the “pre-steady-state target cleavage rate” value was 0.571 ± 0.025.

UAGACUCGUCACCUUCUCUGAGAGAUUAACA: the “pre-steady-state target cleavage rate” value amounted to 0.687 ± 0.041.

Take UACACUGGUCACCUUCUCUGAGAGAUUAACA: the “pre-steady-state target cleavage rate” value was 0.676 ± 0.038.

As for UAGUGACACACCUUCUCUGAAAGAUUAACA, the “pre-steady-state target cleavage rate” value is 0.384 ± 0.029.

AUCACUGCUCACCUUCUCUGAGAGAUUAACA: the “pre-steady-state target cleavage rate” value stood at 0.8 ± 0.051.

Turning to UAGUCUGUCACCUUCUCUGAGAGAAAUACA, the “pre-steady-state target cleavage rate” value is 0.0823 ± 0.015.

Consider UACACGGUCACCUUCUCUGAGAGAUUAACA, for which the “pre-steady-state target cleavage rate” value is 0.593 ± 0.027.

Regarding UAGAGUGUCACCUACUCUGAGAGAUUAACA, the “pre-steady-state target cleavage rate” value came out at 0.765 ± 0.042.

Take AACACAGUCACCUUCUCUGAGAGAUUAACA: the “pre-steady-state target cleavage rate” value was determined as 0.736 ± 0.032.

UAGUGACACACGUUGUCUGAGAGAUUAACA: the “pre-steady-state target cleavage rate” value is 0.0596 ± 0.011.

Take UAGUGACUCACCAAGUCUGAGAGAUAUUGA: the “pre-steady-state target cleavage rate” value is < 0.0001.

UUGACUGUCACCAUCUCUGAGAGAUUAACA: the “pre-steady-state target cleavage rate” value amounted to 0.756 ± 0.044.

As for AUCACUGUUCACCUUCUCUGAGAGAUUAACA, the “pre-steady-state target cleavage rate” value amounted to 0.79 ± 0.046.

Regarding UAGACUGUCACCUCUCUCUGAGAGAUUAACA, the “pre-steady-state target cleavage rate” value was determined as 0.409 ± 0.044.

In the case of UUCACUGUCACCUUCUCUGUGAGAUUAUCA, the “pre-steady-state target cleavage rate” value turned out to be 0.106 ± 0.025.

Regarding UACAGUGUCACCUACUCUGAGAGAUUAACA, the “pre-steady-state target cleavage rate” value was 0.585 ± 0.038.

As for UUCAUCUGUCACCUUCUCUGAGAGAUUAACA, the “pre-steady-state target cleavage rate” value worked out at 0.706 ± 0.03.

Turning to AUCACUGUCACCUUGCUCUGAGAGAUUAACA, the “pre-steady-state target cleavage rate” value amounted to 1.1 ± 0.18.

UAGUCUGUGACCUUCUGUGAGAGAUUAACA: the “pre-steady-state target cleavage rate” value came out at 0.399 ± 0.028.

As for UAGUCUGUCACCUUCUCUGAGUGAUUAUCA, the “pre-steady-state target cleavage rate” value stood at 0.015 ± 0.0044.

For the sequence UAGUGACUCACCUUCUCUGAGAGAAUAAGA, the “pre-steady-state target cleavage rate” value came to 0.02 ± 0.0073.

Consider UAGUGACAGUCCUUCCUCUGAGAGAUUAACA, for which the “pre-steady-state target cleavage rate” value is 0.27 ± 0.027.
